The values below come from paper PMC5540273 (PLoS ONE, 2017).

Each structure is given as a SMILES string.
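Also: kd values determined as follow-up on hits from a single-replicate KINOMEscan panel screen.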

For one assay, the system named is T1, PKAC-alpha.
T1 construct: gene PRKACA
For the compound `CCCc1ccc(S(=O)(=O)NC2CCN(c3ccnc(Nc4ccc(F)cc4)n3)C2)cc1` (stereo not shown) [GSK1379715], the equilibrium dissociation constant (Kd) is > 10 µM.
The same measure, in the same setting: the figure for `CCn1c(-c2ccccn2)nc2cnccc21` [SB-736398] is > 10 µM; for `O=S(=O)(c1ccc(-c2ccnc3[nH]ccc23)cc1)N1CCCC1` [GSK846226] it is 0.26 µM; for `Fc1cc(Cl)ccc1Nc1ccnc2cc(-c3ccc(CN4CCCCC4)o3)ccc12` [GW560116] it is > 10 µM.

The next assay relates to PLK4.
For the compound `COc1ccccc1CNC(=O)c1cc(C(=O)c2ccccc2C)c[nH]1` [GSK364507], the dissociation constant (Kd) is > 10 µM.
On the same count and under the same terms, for `COc1cc2ncnc(Nc3ccc4nc(-c5ccccc5)[nH]c4c3)c2cc1OC.Cl` [GW282450] the value was 1.6 µM; for `Nc1ncnc2[nH]c(-c3ccccc3)nc12` [AH5015], > 10 µM.

Another assay concerns PRKD1.
For the compound `Cc1cccc(-c2cc(Nc3ccncc3)c3ccccc3n2)n1` [GSK223675], the Kd amounted to 0.1 µM.
On the same count and under the same terms, the figure for `Cc1cccc(-c2nc(Nc3ccncc3)c3ccccc3n2)n1` [GW855857] is 0.0097 µM; for `COc1ccc2nc(-c3cccc(C)n3)nc(Nc3ccncc3)c2c1` [GSK204919] it is 0.051 µM; for `Cc1cccc(-c2nc(Nc3ccc4[nH]ncc4c3)c3ccccc3n2)n1` [GW857175] it is 0.019 µM.

The test system of the next assay is PRKD2.
Compound `Cc1cccc(-c2cc(Nc3ccncc3)c3ccccc3n2)n1` [GSK223675] came in with a dissociation constant (Kd) of 0.3 µM.
Same read-out and setting: for `Cc1cccc(-c2nc(Nc3ccncc3)c3ccccc3n2)n1` [GW855857] the value was 0.017 µM; for `COc1ccc(Nc2nccc(NCCNC(=O)Nc3ccccc3F)n2)cc1` [GSK1379901], > 10 µM; for `COc1ccc2nc(-c3cccc(C)n3)nc(Nc3ccncc3)c2c1` [GSK204919], 0.034 µM.
Same read-out and setting: the figure for `Cc1cccc(-c2nc(C)cc(Nc3ccncc3)n2)n1` [GSK257997] is 1.1 µM.
As for `Cc1cccc(-c2nc(Nc3ccc4[nH]ncc4c3)c3ccccc3n2)n1` [GW857175], the Kd stood at 0.015 µM. Compared with the last compound, the Kd is about 73-fold lower.

In a further assay the test system is PRKD3.
With `Cc1cccc(-c2cc(Nc3ccncc3)c3ccccc3n2)n1` [GSK223675], binding was characterised by a dissociation constant (Kd) of 0.21 µM.
On the same count and under the same terms, the figure for `COc1ccc2nc(-c3cccc(C)n3)nc(Nc3ccncc3)c2c1` [GSK204919] is 0.49 µM.
On the same count and under the same terms, for `Cc1cccc(-c2nc(Nc3cccc(C(N)=O)c3)c3ccccc3n2)n1` [GW876019] the value was 0.82 µM.
Same read-out and setting: the figure for `Cc1cccc(-c2nc(C)cc(Nc3ccncc3)n2)n1` [GSK257997] is 1 µM; for `Cc1cccc(-c2nc(Nc3ccc4[nH]ncc4c3)c3ccccc3n2)n1` [GW857175] it is 0.011 µM.
